# Assay results from PubChem BioAssay (NCI).
# This is part of a sample that, as a whole, favours compounds with a hit. Of some 83,000 tested, about 20% had one in any assay.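 Single-dose data. Exposure time 48 hours. Values below 10 considered active.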 A number with no mark means an inactive call. The source made the active and inactive calls.
# System: HL-60(TB) leukemia
# Experiment: NCI-60 one-dose screen, 48 h (100 = growth as untreated, 0 = no growth, -100 = all killed)
# Settings: 10 µM unless noted
row,Structure (SMILES),growth
1,O=C(CCCCCCc1nc2ccc(Br)cc2[nH]1)NO,2.12% (active)
2,c1ccc2c(-c3c4ccsc4cc4[nH]c5ccccc5c34)c[nH]c2c1,14.3%
3,COc1ccc2c(c1)[nH]c1c(/C=C/c3ccccc3)nccc12,61.1%
4,CCN(CC)Cc1cc(Nc2ccnc3cc(Cl)ccc23)ccc1OC,86%
5,CCCCCCn1c(=N)n(CC(O)COc2cccc(C)c2)c2ccccc21 (stereo not given),-48% (active)
6,Cc1nc2sc(C(=O)Nc3cccc4ccccc34)c(N)c2cc1C(=O)c1ccccc1,-50.6% (active)
7,COc1cccc(-c2nc3sccn3c2-c2ccnc(NCCCNS(=O)(=O)c3ccc(F)cc3)c2)c1,-13.5% (active)
8,COc1ccc(S(=O)(=O)Nc2cc(/C=C\c3cc(OC)c(OC)c(OC)c3)cc(OC)c2OC)cc1OC,2.73% (active)
9,COc1ccccc1S(=O)(=O)Nc1ccc2c3c(cc(CCC(=O)NCCCCNc4cccc5c4C(=O)N(C4CCC(=O)NC4=O)C5=O)cc13)C(=O)N2C (stereo not given),-1.81% (active)
10,CCOc1c(B(O)O)cccc1-c1nc2ccc3[nH]ncc3c2c2c1CCCC2,23.6%
11,O=c1cc(SCc2ccccc2)nc[nH]1,82.3%
12,O=C(CN1CCN(c2cc3c(cc2F)c(=O)c(C(=O)N/N=C/c2ccccc2)cn3C2CC2)CC1)N/N=C\c1ccccc1,51.1%
13,COc1ccc(NC2=C(I)C(=O)c3ncccc3C2=O)cc1,-47.5% (active)
14,O=C1c2ccccc2CCC1(Br)Br,-31.3% (active)
15,N#CC(=C1C=CC(=NO)C=C1)c1ccccc1,4.88% (active)
16,C/C(=C(\c1ccc(OCCN2CCOCC2)cc1)c1ccc(OC(=O)C2CCCCC2)cc1)c1ccc(Cl)cc1,96.4%
17,Clc1ccc(C2CC(c3cccc(Nc4ccncc4)c3)=NN2c2cc(Cl)cc(Cl)c2)cc1 (stereo not given),24.8%
18,O=C(/C=C/c1cc(CN2CCOCC2)c(O)c2ncccc12)c1cc(CN2CCOCC2)c(O)c2ncccc12,22%
19,COc1cc(C(=O)/C=C/c2c(-c3cccs3)nc3ccccn23)cc(OC)c1OC,-14.2% (active)
20,CN1C(=O)C2(SCC(C(=O)NCc3ccccc3)N2C(=O)C2CCCCC2)c2ccccc21 (stereo not given),80.4%

row,Structure (SMILES),growth
1,N#CCc1ncc(-c2ccc(C(F)(F)F)cc2)c(NC2CCCCCC2)n1,-28.4% [100 µM] (active)
2,c1ccc(C(CC2=NCCCN2)c2ccccc2)cc1,71%
3,COc1cc(/C=C/c2cc(/C=C/c3ccc(O)c(OC)c3)n(C(=O)Nc3ccc(F)cc3)n2)ccc1O,-21.4% (active)
4,CCC(c1ccc(OC)cc1)C(CC)c1ccc(O)c(CN2CCCC2)c1 (stereo not given),-45.9% (active)
5,N#Cc1c(-c2ccc(Cl)cc2)nc2c(c(-c3ccccc3)nn2-c2ccccc2)c1-c1ccc(O)cc1,32.8%
6,CN(C)c1ncc(-c2ccc(C(F)(F)F)cc2)c(NC2CCCCCC2)n1,39.8%
7,NC(=S)N/N=C(/CCN1CCCC1)CC(C1=C(O)C2=CCCCC2OC1=O)c1ccccc1 (stereo not given),72.9%
8,Cc1c2ccccc2nc2c1ccc1cccnc12,85.8%
9,O=C(Nc1cccc(Cl)c1)Nc1nccs1,88.7%
10,CCCOc1cc2ccccc2cc1C(=O)Nc1nc(N)c2c(ccc3nccc32)[nH]1,-56.3% (active)
11,Cc1nc2ccccc2c(=O)n1-c1cccc(OCc2cn(-c3cccc(O)c3)nn2)c1,101%
12,CCOC(=O)NNC(=S)Nc1ccccc1,106%
13,Clc1ccc(-c2nnc(COc3ccccc3Cl)o2)cc1,120%
14,COc1cc(NC(=O)C2=C(N3CCOCC3)/C(=C/c3ccc(Cl)cc3)CC2)cc(OC)c1OC,21.6%
15,N#Cc1c(NC(=O)c2ccc([N+](=O)[O-])o2)[n+]([O-])c2cc(F)c(F)cc2[n+]1[O-],90.2%
16,COc1ccc2[nH]c(O)c(/C=c3/cc4c(c(-c5ccc(F)cc5)n3)=Nc3ccccc3-4)c2c1,92.5%
17,N#C/C=C(\c1ccc([N+](=O)[O-])cc1)n1nnc2cc(Cl)c(Cl)cc21,13.3%
18,Cc1nc(-c2cn3c(n2)-c2ccc(-c4cnn(C(C)(C)C(N)=O)c4)cc2OCC3)n(C(C)C)n1,35.7%
19,COc1ccc2nc3cc(Cl)ccc3c(NCCNc3c4ccc(Cl)cc4nc4ccc(OC)cc34)c2c1,-75% (active)
20,CC(=O)N/C(=C1/OC(C(O)C(O)C(O)CO)CN1C)[P+](c1ccccc1)(c1ccccc1)c1ccccc1 (stereo not given),97.9%
